{"source": "ChEMBL document CHEMBL3433997", "about": "“St. Jude Leishmania screening dataset” (2016)", "type_in_all_cases": "functional", "key": {"[1]": {"target": "Solute carrier family 2, facilitated glucose transporter member 1 (Homo sapiens) (UniProt P11166)", "sequence (P11166 whole entry)": "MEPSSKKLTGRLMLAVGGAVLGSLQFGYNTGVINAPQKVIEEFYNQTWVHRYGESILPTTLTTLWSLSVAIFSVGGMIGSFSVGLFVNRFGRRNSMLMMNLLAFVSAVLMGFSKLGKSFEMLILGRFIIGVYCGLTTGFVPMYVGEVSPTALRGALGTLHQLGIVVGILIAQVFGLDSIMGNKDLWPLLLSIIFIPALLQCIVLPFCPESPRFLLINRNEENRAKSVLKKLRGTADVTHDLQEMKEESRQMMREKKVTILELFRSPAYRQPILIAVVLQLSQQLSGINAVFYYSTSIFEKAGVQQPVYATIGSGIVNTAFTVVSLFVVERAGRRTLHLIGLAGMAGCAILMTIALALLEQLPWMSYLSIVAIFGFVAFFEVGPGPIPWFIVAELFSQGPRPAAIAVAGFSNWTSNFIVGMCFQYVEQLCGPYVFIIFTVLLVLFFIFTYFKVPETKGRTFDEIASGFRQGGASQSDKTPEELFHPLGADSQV", "assay": "ST_JUDE_LEISH: Cytotoxicity at 2uM final concentration against transgenic Leishmania Mexicana promastigotes LmGLUT1 that are glucose transport deficient and complemented with the human glucose transporter GLUT1. Activity is measured by DNA content using SYBR green in vitro"}, "[2]": {"target": "Hexose transporter 1 (Plasmodium falciparum) (UniProt O97467)", "assay": "ST_JUDE_LEISH: Cytotoxicity at 2uM final concentration against transgenic Leishmania Mexicana promastigotes LmPfHT that are glucose transport deficient and complemented with the Plasmodium falciparum hexose transporter. Activity is measured by DNA content using SYBR green in vitro"}, "[3]": {"target": "Glucose transporter (Leishmania mexicana) (UniProt O61059)", "assay": "ST_JUDE_LEISH: Cytotoxicity at 2uM final concentration against transgenic Leishmania Mexicana promastigotes LmGT2 that are glucose transport deficient and complemented with the L. Mexicana glucose transporter 2. Activity is measured by DNA content using SYBR green in vitro"}}, "data": [{"smiles": "O=C1C2C3SC(c4c3ccc3ccccc43)C2C(=O)N1c1ccccc1", "note": "(stereo unspecified)", "values": [{"measurement": "inhibition", "setting": "[1]", "result": -0.44, "unit": "%"}, {"measurement": "inhibition", "setting": "[2]", "result": 0.31, "unit": "%"}, {"measurement": "inhibition", "setting": "[3]", "result": -1.01, "unit": "%"}]}, {"smiles": "O=C(/C=C/c1ccc(Cl)c(Cl)c1)NCCCCCCN1CCCN(C(=O)Nc2ccc(F)c(Cl)c2)CC1", "values": [{"measurement": "inhibition", "setting": "[1]", "result": 3.61, "unit": "%"}, {"measurement": "inhibition", "setting": "[2]", "result": 2.44, "unit": "%"}, {"measurement": "inhibition", "setting": "[3]", "result": 2.6, "unit": "%"}]}, {"smiles": "COc1ccc(NC(=O)c2ccc(-c3cc(NC(=O)c4ccnc(N5CCCC5)c4)ccc3C)s2)cc1N1CCN(C)CC1", "values": [{"measurement": "inhibition", "setting": "[1]", "result": -1.75, "unit": "%"}, {"measurement": "inhibition", "setting": "[2]", "result": 0.73, "unit": "%"}, {"measurement": "inhibition", "setting": "[3]", "result": -1.93, "unit": "%"}]}, {"smiles": "N#Cc1ccc2c(c1)CN(C1CCC(NC(=O)/C=C/c3cc(C(F)(F)F)cc(C(F)(F)F)c3)CC1)CCC2", "note": "(stereo unspecified)", "values": [{"measurement": "inhibition", "setting": "[1]", "result": 1.63, "unit": "%"}, {"measurement": "inhibition", "setting": "[2]", "result": 1.36, "unit": "%"}, {"measurement": "inhibition", "setting": "[3]", "result": 0.57, "unit": "%"}]}, {"smiles": "Cc1cc2cc(-c3ccc(CN)cc3)ccc2nc1N", "values": [{"measurement": "inhibition", "setting": "[1]", "result": -1.44, "unit": "%"}, {"measurement": "inhibition", "setting": "[2]", "result": 1.71, "unit": "%"}, {"measurement": "inhibition", "setting": "[3]", "result": -3.5, "unit": "%"}]}, {"smiles": "Nc1ncc(-c2cn[nH]c2)cc1-c1nc2cc(Cl)cnc2[nH]1", "values": [{"measurement": "inhibition", "setting": "[1]", "result": 3.35, "unit": "%"}, {"measurement": "inhibition", "setting": "[2]", "result": 1.4, "unit": "%"}, {"measurement": "inhibition", "setting": "[3]", "result": 1.93, "unit": "%"}]}, {"smiles": "O=C(NC1CCC(CCN2CCc3ccc(-c4cnccn4)cc3CC2)CC1)c1cccc(-n2cccn2)c1", "note": "(stereo unspecified)", "values": [{"measurement": "inhibition", "setting": "[1]", "result": 10.2, "unit": "%"}, {"measurement": "inhibition", "setting": "[2]", "result": 7.38, "unit": "%"}, {"measurement": "inhibition", "setting": "[3]", "result": 8.56, "unit": "%"}]}, {"smiles": "CCOc1ccc2c(c1)OC(c1ccccc1)(C(F)(F)F)NC2=O", "note": "(stereo unspecified)", "values": [{"measurement": "inhibition", "setting": "[1]", "result": 0.56, "unit": "%"}, {"measurement": "inhibition", "setting": "[2]", "result": -0.92, "unit": "%"}, {"measurement": "inhibition", "setting": "[3]", "result": 1.65, "unit": "%"}]}, {"smiles": "c1cc(CN2CCCCC2)cc(-c2ccc(-c3nc4ccccc4[nH]3)cc2)c1", "values": [{"measurement": "inhibition", "setting": "[1]", "result": -0.4, "unit": "%"}, {"measurement": "inhibition", "setting": "[2]", "result": 2.76, "unit": "%"}, {"measurement": "inhibition", "setting": "[3]", "result": -1.06, "unit": "%"}]}, {"smiles": "N=c1n(Cc2ccc(Cl)cc2)c2ccccc2n1CC(O)c1ccc(Cl)c(Cl)c1", "note": "(stereo unspecified)", "values": [{"measurement": "inhibition", "setting": "[1]", "result": 0.04, "unit": "%"}, {"measurement": "inhibition", "setting": "[2]", "result": 1.87, "unit": "%"}, {"measurement": "inhibition", "setting": "[3]", "result": -1.55, "unit": "%"}]}, {"smiles": "CC(C)OC(=O)c1ccc(NC(=O)N[C@@H](Cc2ccc(O)cc2)C(=O)NC2CC3CCC(C2)N3Cc2ccccc2)cc1", "note": "(stereo partly specified)", "values": [{"measurement": "inhibition", "setting": "[1]", "result": 5.85, "unit": "%"}, {"measurement": "inhibition", "setting": "[2]", "result": 4.77, "unit": "%"}, {"measurement": "inhibition", "setting": "[3]", "result": -0.07, "unit": "%"}]}, {"smiles": "CC(=O)Nc1[nH]c(-c2ccccc2)nc1C(N)=O", "values": [{"measurement": "inhibition", "setting": "[1]", "result": -1.96, "unit": "%"}, {"measurement": "inhibition", "setting": "[2]", "result": -0.89, "unit": "%"}, {"measurement": "inhibition", "setting": "[3]", "result": -1.65, "unit": "%"}]}]}
